Growth data for 40 compounds are collected here from PubChem BioAssay (NCI).

About 83,000 compounds went through this panel and 20% of them were active in at least one assay; those are over-represented in the sample as a whole.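 Treatment: one concentration, 48 hours, 96-well format. Scoring: percent growth, with anything below 10 considered active.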 Activity calls are given as the source filed them.

This experiment relates to HOP-92 NSCLC. Nature of the experiment: NCI-60 one-dose screen, 48 h (100 = growth as untreated, 0 = no growth, -100 = all killed). The conditions noted are these: 10 µM unless noted. The method, then:
Growth inhibition of the HOP-92 human Non-Small Cell Lung tumor cell line is measured as a screen for anti-cancer activity. Cells are grown in 96 well plates and exposed to the test compound for 48 hours. Compounds are tested at a single concentration, which is 10^-5 M for most compounds. The reported endpoint is percent growth (GI% or GIPRCNT), where numbers from 0 - 100% represent growth inhibition, and numbers from -100% - 0 represent cell death. For example, a value of 40 represents 60% growth inhibition. A value of 0 means no net growth occurred over the course of the experiment. A value of -40 indicates 40% of cells at the beginning of the experiment died by the end of the experiment. A value of -100 means all cells are dead at the end of the experiment.
NCI-60 Human Tumor Cell Lines Screen was performed using the standard one-dose NCI protocol, which is described in more detail at https://dtp.cancer.gov/discovery_development/nci-60/default.htm.
Compounds with GIPRCNT values below 10 were considered active. Activity score was based on GIPRCNT using the following formula: […]
Score is 0 for GIPRCNT values of 100 or above, 50 for GIPRCNT values of 0, and 100 for GIPRCNT values of -100.
Consider `CCOc1cc(CCNS(=O)(=O)c2ccc(C)cc2)c(C(C)=O)cc1OCC`, for which the growth is -5.84% [100 µM] (active). `Cc1sc2nc(N3CCCCC3)[nH]c(=O)c2c1C`: the growth is 93.8% (inactive).

Take `CCc1nn2c(-c3ccc(Cl)cc3C)c(-c3cc(OC)c(OC)c(OC)c3)nc2s1`: the growth was 58.1% (inactive). Regarding `CN(C)CCC(=O)Nc1ccc(-n2cc(-c3cccc(NC(=S)Nc4cccc(-c5cn(-c6ccc(NC(=O)CCN(C)C)cc6)nn5)c4)c3)nn2)cc1`, the growth was 101% (inactive). Turning to `Clc1ccc2c(c1)C(Br)c1cc(Cl)cc(Cl)c1-2` (stereo not given), the growth is 53.5% (inactive).

On to `NS(=O)(=O)c1cc(C2(O)NC(=O)c3ccccc32)ccc1Cl` (stereo not given), for which the growth was 104% (inactive). The figure for `O=C(CN1CCN(c2ccc(Cl)cc2)CC1)N1CCN(c2nnc(-c3ccc(Cl)cc3)c(-c3ccc(Cl)cc3)n2)CC1` is 60.1% (inactive).

For the compound `COc1cc(/C=C/C(=O)c2c(C)n([O-])c3ccc(Cl)cc3[n+]2=O)cc(OC)c1OC`, the growth is 78.6% (inactive).

Turning to `Cc1ccc(C2=NNC(c3sc(Cl)nc3Cl)C2)cc1` (stereo not given), the growth was 115% (inactive). For `O[N+]1=CC=CCC1=S.On1ccccc1=S.[Zn]`, the growth was -64.5% (active). On to `COc1cnc2c(c1)C(=O)c1c-2n(CCCn2ccnc2)c(=O)c2cc(F)ccc12`, for which the growth is -15.9% (active). As to `COc1cnc2c(c1)C(=O)c1c-2n(CCCN2CCNCC2)c(=O)c2cc(F)ccc12`, the growth is -7.94% (active). In the case of `COc1ccc(-c2nc3sc4c(c3c(=O)[nH]2)CCCCCC4)cc1`, the growth is 73.2% (inactive). With `N#Cc1ccc(-c2csc(Nc3ccc4nc5n(c(=O)c4c3)CCC5)n2)cc1`, the growth is 169% (inactive). On to `COP(=O)(OC)C(c1ccccc1)(c1ccccc1)c1ccccc1`, for which the growth is 62.8% (inactive).

Take `COc1ccc2cc(-c3nc4ccccc4[nH]3)c(=O)oc2c1`: the growth is 80.3% (inactive).

For the compound `COc1ccc2c(c1)sc1nc(-c3ccc(N(C)C)cc3)cn12`, the growth is 34.3% (inactive). `CC(=O)c1ccc(NS(=O)(=O)c2ccc([N+](=O)[O-])cc2)cc1`: the growth was 83.4% (inactive). On to `CCCc1n(Cc2ccc3ccccc3c2)cc[n+]1Cc1ccc2ccccc2c1`, for which the growth was -38.3% (active). With `N#Cc1c(-c2ccccc2)cc(-c2ccccc2)n(CCC(=O)O)c1=O`, the growth is 74.8% (inactive).

As to `O=C1c2cccc3c([N+](=O)[O-])ccc(c23)C(=O)N1CCCCl`, the growth was -82.5% [100 µM] (active). In the case of `COc1cc(C2CC(c3ccc(C)cc3)=NN2C=O)ccc1OCCN(C)C` (stereo not given), the growth is 77.7% (inactive). For the compound `CCCCCCCC[Si](OCC)(OCC)OCC`, the growth is 88.8% (inactive). `CC[n+]1c(/C=C/c2ccc(N3CCCC3)cc2)cccc1/C=C/c1ccc(N2CCCC2)cc1`: the growth is -73.3% (active). Consider `CC1CC=CCC1C1OCC(C)(C)CO1` (stereo not given), for which the growth is 106% (inactive). As to `COc1cc(/C=C/C(=O)CC(=O)/C=C/c2ccc(OC(=O)CCNC34CC5CC(CC(C5)C3)C4)c(OC)c2)ccc1OC(=O)CCNC12CC3CC(CC(C3)C1)C2`, the growth was 18.5% (inactive). Regarding `Oc1c(Cl)cc(Cl)c(Cl)c1Cc1c(O)c(Cl)cc(Cl)c1Cl`, the growth was -21.7% (active). Regarding `CC(NC(N)=S)c1ccccc1` (stereo not given), the growth was 106% (inactive).

Take `Nc1ccc2c(c1)Cc1cc(Cl)c(Cl)cc1-2`: the growth is 67.8% (inactive).

With `COc1cnc2c(c1)C(=O)c1c-2n(CCCNC2=NCCS2)c(=O)c2cc(F)ccc12`, the growth was 50.9% (inactive). On to `O=C1CNc2cc(Cl)ccc2N1`, for which the growth was 102% (inactive). Take `COc1ccc2c(c1)sc1nc(-c3ccc(Br)cc3)cn12`: the growth is 101% (inactive). `C/C(=C\CCc1ccoc1)CC/C=C(\C)CCCNc1ccc(F)cc1`: the growth was 96.3% (inactive).

For the compound `O=C(/C=C/c1cccc(Nc2ccnc3cc(Cl)ccc23)c1)c1ccc(Cl)cc1`, the growth is 45.8% (inactive). The figure for `NC(=NCCCCCCN=C(N)/N=C(\N)Nc1ccc(Cl)cc1)/N=C(\N)Nc1ccc(Cl)cc1` is -3.2% (active); for `COC(=O)C1(NC(=O)CNC(=O)OCc2ccccc2)CCCC1` it is 85.2% (inactive).

Take `COc1ccc(CNC(=O)c2c(C)n([O-])c3ccccc3[n+]2=O)cc1`: the growth was 82.6% (inactive). In the case of `COC(=O)[C@H](Cc1cn(C)cn1)NC(=O)[C@@H](NC(=O)Nc1cc(C(F)(F)F)cc(C(F)(F)F)c1)C(C)C`, the growth is -96.6% [100 µM] (active).

As for `CSc1nc(N)c2c(n1)N(C)C=NS2(=O)=O`, the growth was 79.1% (inactive). Turning to `Cc1[nH]c(=O)[nH]c(=O)c1CCSSCCc1c(C)[nH]c(=O)[nH]c1=O`, the growth is 116% (inactive).
